Test results as given in article PMC12431657, “Discovery and mechanistic insights of dibenzoylmethane as a broad spectrum inhibitor of coronavirus” (PLOS Pathogens, 2025).
Like-named read-outs stand apart in the source and are kept apart here. The whole screen tested about 3,300 compounds, of which about 95 (3%) showed an effect of 50% or more. This excerpt belongs to a sample that is enriched for strong results.

Test system: HCoV-229E
Set-up: species or system Huh-7; HTS, protection from HCoV-229E induced cell death, luminescent cell viability (CellCounting-Lite 2.0), inhibition rate

## C[C@]12CC[C@@H](O)C[C@@H]1CC[C@@H]1[C@@H]2CC[C@]2(C)C(=O)CC[C@@H]12 [Androsterone]
24 h, 10 µM; inhibitor
  229E Inhibition rate: 52.3%

## C[C@]12CC[C@H](O)C[C@@H]1CC[C@@H]1[C@@H]2CC[C@]2(C)C(=O)CC[C@@H]12 [Epiandrosterone]
24 h, 10 µM; inhibitor
  229E Inhibition rate: 29.3%

## C[C@]12CC[C@@H](O)C[C@H]1CC[C@@H]1[C@@H]2CC[C@]2(C)C(=O)CC[C@@H]12 [Etiocholanolone]
24 h, 10 µM; inhibitor
  229E Inhibition rate: 13.1%

## COc1cc2cc(c1Cl)N(C)C(=O)C[C@H](OC(=O)C(C)C)[C@]1(C)O[C@@H]1[C@H](C)[C@@H]1C[C@@](O)(NC(=O)O1)[C@H](OC)/C=C/C=C(\C)C2 [Ansamitocin P-3]
24 h, 10 µM; inhibitor
  229E Inhibition rate: 22.8%

## CN(C)NC(=O)CCC(=O)O [Daminozide]
24 h, 10 µM; inhibitor
  229E Inhibition rate: 12.3%

## NC(=O)Cc1ccccc1 [2-Phenylacetamide]
24 h, 10 µM; inhibitor
  229E Inhibition rate: 20.1%

## NC(=O)NCCCC[C@H](N)C(=O)O [L-Homocitrulline]
24 h, 10 µM; inhibitor
  229E Inhibition rate: 20.7

## CC(C)(C)[C@]1(O)C[C@@H]2OC(=O)C[C@@]23C(=O)O[C@@H]2OC(=O)[C@H](O)[C@]213 [Bilobalide]
24 h, 10 µM; inhibitor
  229E Inhibition rate: 54.8%

## C/C=C/C#CC#C/C=C/c1ccco1 [Atractylodin]
24 h, 10 µM; inhibitor
  229E Inhibition rate: 10.3%

## C[C@@H]1CC[C@@]2(OC1)O[C@H]1[C@@H](O)[C@H]3[C@@H]4CC[C@H]5C[C@@H](O[C@@H]6O[C@H](CO)[C@H](O[C@@H]7O[C@H](CO)[C@@H](O)[C@H](O[C@@H]8OC[C@@H](O)[C@H](O)[C@H]8O)[C@H]7O[C@@H]7O[C@H](CO)[C@H](O)[C@H](O[C@@H]8O[C@H](CO)[C@@H](O)[C@H](O)[C@H]8O)[C@H]7O)[C@H](O)[C@H]6O)[C@H](O)C[C@]5(C)[C@H]4CC[C@]3(C)[C@H]1[C@@H]2C [Digitonin]
24 h post infection, 1 h compound pre-incubation; 10 µM; inhibitor
  229E Inhibition rate: 13.7%

## CCN1C[C@]2(C)CC[C@H](OC)[C@@]34C1[C@]1(OCO[C@@]15C[C@H](OC)[C@H]1C[C@]3(O)[C@@H]5[C@H]1OC)[C@@H](OC(C)=O)[C@H]24 [Deltaline]
24 h, 10 µM; inhibitor
  229E Inhibition rate: 2.6%

## CN1Cc2c(ccc3c2OCO3)[C@@H]2[C@H]1c1cc3c(cc1C[C@@H]2O)OCO3 [Chelidonine]
24 h, 10 µM; inhibitor
  229E Inhibition rate: 12.4%

## C[C@H]1O[C@@H](O[C@H]2CC[C@@]3(C)[C@H](CC[C@@H]4[C@@H]3C[C@@H](O)[C@]3(C)[C@@H](C5=CC(=O)OC5)CC[C@]43O)C2)C[C@H](O)[C@@H]1O[C@H]1C[C@H](O)[C@H](O[C@H]2C[C@H](O)[C@H](O[C@@H]3O[C@H](CO)[C@@H](O)[C@H](O)[C@H]3O)[C@@H](C)O2)[C@@H](C)O1 [Deslanoside]
24 h, 10 µM; inhibitor
  229E Inhibition rate: 55.1

## CO[C@@H]1C[C@H](O[C@H]2CC[C@@]3(C)[C@H](CC[C@@]45O[C@@]46CC[C@H](C4=CC(=O)OC4)[C@@]6(C)CC[C@H]35)C2)O[C@H](C)[C@@H]1O [Adynerin]
24 h, 10 µM; inhibitor
  229E Inhibition rate: 9.5%

## CO[C@H]1C[C@H](O[C@H]2CC[C@]3(C)[C@H]4CC[C@]5(C)[C@@H](C6=CC(=O)OC6)CC[C@]5(O)[C@@H]4CC[C@]3(O)C2)O[C@H](C)[C@H]1O[C@@H]1O[C@H](CO)[C@@H](O)[C@H](O)[C@H]1O [Periplocin]
24 h, 10 µM; inhibitor
  229E Inhibition rate: 25

## CC(C)=CCCC1=CC(=O)c2c(O)ccc(O)c2C1=O [Deoxyshikonin]
24 h, 10 µM; inhibitor
  229E Inhibition rate: 9.8%

## CC1(C)[C@H]2O[C@H]2[C@H]2[C@](C)(O)[C@@H]3CC[C@@H]4[C@@H](O)[C@@]3(C[C@@H](O)[C@@]21O)C[C@@]4(C)O [Rhodojaponin III]
24 h, 10 µM; inhibitor
  229E Inhibition rate: 46.8%

## CC(C)[C@@H]1NC(=O)[C@H](C)OC(=O)[C@@H](C(C)C)NC(=O)[C@@H](C(C)C)OC(=O)[C@H](C(C)C)NC(=O)[C@H](C)OC(=O)[C@@H](C(C)C)NC(=O)[C@@H](C(C)C)OC(=O)[C@H](C(C)C)NC(=O)[C@H](C)OC(=O)[C@@H](C(C)C)NC(=O)[C@@H](C(C)C)OC1=O [Valinomycin]
24 h, 10 µM; inhibitor
  229E Inhibition rate: 90.8%

## COC1=CC(=O)O[C@@H](/C=C/c2ccccc2)C1 [(+)-Kavain]
24 h, 10 µM, inhibitor
  229E Inhibition rate: 9.8%

## COC(=O)[C@]12OC[C@]34[C@H]([C@@H](O)[C@@H]1O)[C@@]1(C)CC(=O)C(O)=C(C)[C@@H]1C[C@H]3OC(=O)[C@H](OC(=O)/C=C(\C)C(C)(C)OC(C)=O)[C@@H]24 [Bruceantinol]
24 h, 10 µM; inhibitor
  229E Inhibition rate: 0%
